# Source: PubChem BioAssay AID449739 (Vanderbilt High Throughput Screening Facility, 2010)
# Hit rate of the full screen: of about 100,000 compounds, about 4,200 (4.2%) were called active. Shown is part of a subset that was picked to be rich in actives. Unmarked numbers belong to inactive results.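 The calls were made as follows: active = single-dose well whose peak fluorescence ratio is a statistical outlier from its plate by either plate-standardised score or position-corrected B-score; inactive = the rest.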
# Target: Voltage-dependent T-type calcium channel subunit alpha-1H (Homo sapiens) (UniProt O95180)
# Assay: Cav3.2 calcium influx blockers – cell-based, Fluo-4 calcium fluorescence, FDSS, MLSMR library, primary screen (AID 449739)
# Conditions: Cav3.2-expressing cells, at 10 µM, stronger effect = lower value
# Chain of Voltage-dependent T-type calcium channel subunit alpha-1H (Homo sapiens) (O95180 whole entry, looked up): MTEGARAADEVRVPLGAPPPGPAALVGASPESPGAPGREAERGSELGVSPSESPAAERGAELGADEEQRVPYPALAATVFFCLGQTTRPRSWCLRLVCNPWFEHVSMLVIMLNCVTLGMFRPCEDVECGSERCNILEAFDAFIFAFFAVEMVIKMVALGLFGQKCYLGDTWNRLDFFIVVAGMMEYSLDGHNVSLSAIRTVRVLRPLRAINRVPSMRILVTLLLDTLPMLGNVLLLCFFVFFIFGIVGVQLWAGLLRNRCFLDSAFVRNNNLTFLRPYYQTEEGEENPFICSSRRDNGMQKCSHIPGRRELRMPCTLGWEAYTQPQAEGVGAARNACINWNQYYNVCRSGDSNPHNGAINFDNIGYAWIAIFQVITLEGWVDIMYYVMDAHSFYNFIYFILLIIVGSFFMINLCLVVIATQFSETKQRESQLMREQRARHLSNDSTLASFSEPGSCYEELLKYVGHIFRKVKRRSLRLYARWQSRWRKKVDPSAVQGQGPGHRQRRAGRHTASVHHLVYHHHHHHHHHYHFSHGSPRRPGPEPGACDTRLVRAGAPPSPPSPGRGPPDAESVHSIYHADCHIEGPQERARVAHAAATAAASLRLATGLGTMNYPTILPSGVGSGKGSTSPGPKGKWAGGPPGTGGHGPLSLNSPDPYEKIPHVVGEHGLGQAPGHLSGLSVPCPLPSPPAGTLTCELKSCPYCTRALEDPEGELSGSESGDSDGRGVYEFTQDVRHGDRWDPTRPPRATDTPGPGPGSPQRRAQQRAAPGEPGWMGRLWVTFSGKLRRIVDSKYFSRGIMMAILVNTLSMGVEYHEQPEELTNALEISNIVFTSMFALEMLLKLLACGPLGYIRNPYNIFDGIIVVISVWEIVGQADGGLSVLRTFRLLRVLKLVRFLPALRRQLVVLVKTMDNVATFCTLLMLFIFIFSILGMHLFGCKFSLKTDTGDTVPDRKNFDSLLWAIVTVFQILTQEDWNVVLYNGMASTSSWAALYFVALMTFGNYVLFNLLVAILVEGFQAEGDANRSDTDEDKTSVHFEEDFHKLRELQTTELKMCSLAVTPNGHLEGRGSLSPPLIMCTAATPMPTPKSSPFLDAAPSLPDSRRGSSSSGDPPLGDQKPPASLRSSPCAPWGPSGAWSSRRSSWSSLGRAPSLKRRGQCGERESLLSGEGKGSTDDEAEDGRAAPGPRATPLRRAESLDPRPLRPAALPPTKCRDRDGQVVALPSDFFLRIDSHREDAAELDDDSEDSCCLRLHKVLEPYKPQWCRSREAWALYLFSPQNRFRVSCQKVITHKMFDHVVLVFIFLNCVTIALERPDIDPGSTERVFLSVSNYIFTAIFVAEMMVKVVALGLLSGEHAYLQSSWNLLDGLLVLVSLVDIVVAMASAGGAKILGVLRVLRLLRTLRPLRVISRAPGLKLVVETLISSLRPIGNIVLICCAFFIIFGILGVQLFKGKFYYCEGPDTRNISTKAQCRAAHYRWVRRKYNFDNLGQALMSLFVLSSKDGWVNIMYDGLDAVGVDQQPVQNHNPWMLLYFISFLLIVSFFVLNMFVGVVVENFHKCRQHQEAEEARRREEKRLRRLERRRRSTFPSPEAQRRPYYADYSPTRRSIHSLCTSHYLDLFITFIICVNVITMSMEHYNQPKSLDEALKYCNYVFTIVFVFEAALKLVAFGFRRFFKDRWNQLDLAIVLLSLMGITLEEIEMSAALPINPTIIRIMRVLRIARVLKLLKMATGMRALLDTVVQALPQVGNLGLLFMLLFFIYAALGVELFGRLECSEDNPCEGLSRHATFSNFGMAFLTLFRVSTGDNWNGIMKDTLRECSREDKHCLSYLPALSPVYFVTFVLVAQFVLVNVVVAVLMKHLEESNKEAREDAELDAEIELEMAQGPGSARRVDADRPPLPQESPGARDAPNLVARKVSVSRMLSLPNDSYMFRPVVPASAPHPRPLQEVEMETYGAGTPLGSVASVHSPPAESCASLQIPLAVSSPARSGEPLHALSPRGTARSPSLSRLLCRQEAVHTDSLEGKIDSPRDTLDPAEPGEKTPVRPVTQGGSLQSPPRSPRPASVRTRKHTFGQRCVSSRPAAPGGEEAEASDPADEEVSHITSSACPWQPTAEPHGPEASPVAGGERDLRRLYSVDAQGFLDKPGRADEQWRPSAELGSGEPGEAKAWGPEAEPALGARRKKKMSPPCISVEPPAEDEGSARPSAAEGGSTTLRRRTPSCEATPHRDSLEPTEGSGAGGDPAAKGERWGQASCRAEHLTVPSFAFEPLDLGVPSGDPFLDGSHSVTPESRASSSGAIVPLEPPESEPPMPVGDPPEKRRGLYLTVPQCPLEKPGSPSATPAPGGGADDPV
row,SMILES,B-score
1,CCCCCCN=C(CC)c1c(O)n(CCCC)c(=O)[nH]c1=O,-6.91 (active)
2,CNCC(O)c1cc(F)c(OCc2ccccc2)c(OCc2ccccc2)c1F (stereo not given),-0.0158
3,Cc1ccc(N(C)C(=O)Oc2cccc3ccc(C)nc23)cc1,-6.07 (active)
4,O=C(COc1ccc2ccccc2c1)N1CCN(Cc2ccncc2)CC1,0.31
5,CCC(=NCCCO)c1c(O)n(-c2ccc(OC)cc2)c(=O)[nH]c1=O,-0.0478
6,COC(=O)C1=C(c2cc3ccccc3s2)C[C@@H]2CC[C@H]1N2C(=O)NC(C)C,0.726
7,COC(=O)C1=C(c2cc3ccccc3o2)C[C@@H]2CC[C@H]1N2C(=O)NC1CCCCC1,-0.929
8,CC(C)(C)c1ccc(CN2C(=O)CN=C(c3ccccc3)c3ccccc32)cc1,-5.08 (active)
9,C=CC12CN(C)[C@@H]3C4CO[C@H](C[C@H]41)[C@]1(C(=O)Nc4ccccc41)[C@@H]32 (stereo not given in full),-0.174
10,COC(=O)C1=C(c2cc3ccccc3s2)C[C@@H]2CC[C@H]1N2C(=O)NCc1cccc2ccccc12,-4.11 (active)
11,COC(=O)C1=C(c2ccccc2)C[C@@H]2CC[C@H]1N2C(=O)NCc1ccco1,0.641
12,C[N+]1(C)CCOC(O)(c2ccc(-c3ccc(C4(O)C[N+](C)(C)CCO4)cc3)cc2)C1 (stereo not given),0.445
13,CN(C)C(=O)NC(O)C(Cl)(Cl)Cl (stereo not given),-0.859
14,CC(C)(C)[C@]1(O)C[C@@H]2OC(=O)C[C@@]23C(=O)O[C@@H]2OC(=O)[C@H](O)[C@]213,0.0998
15,CCCCCn1c(=O)c(C(=O)Nc2c(C)n(C)n(-c3ccccc3)c2=O)c(O)c2ccccc21,-7.21 (active)
16,CCCC[N+]1(C)C2CC(OC(=O)C(CO)c3ccccc3)CC1C1OC12 (stereo not given),-0.292
17,COc1ccc2c(c1)[C@]13CCCCC1C(C2)N(C)CC3 (stereo not given in full),1.06
18,COc1ccc2c(c1O)-c1cccc3c1[C@@H](C2)N(C)CC3,-2.61
19,COc1c(O)ccc2c1-c1c3c(cc4c1C(C2)N(C)CC4)OCO3 (stereo not given),0.137
20,CCCCCn1c(=O)c(C(=O)NCc2ccccn2)c(O)c2ccccc21,-1.65
21,COc1cc(Cn2c(N)c(C(=O)NCc3ccco3)c3nc4ccccc4nc32)cc(OC)c1OC,-1.47 (active)
22,COC(=O)C1=C(c2cc3ccccc3s2)C[C@@H]2CC[C@H]1N2C(=O)NCCO,0.584
23,COC(=O)C1=C(c2ccccc2)C[C@@H]2CC[C@H]1N2C(=O)N1CCCCC1,0.364
24,CC[C@H]1CC2CN3CCc4c([nH]c5ccccc45)C(C(=O)OC)(C2)C13 (stereo not given in full),-1.28
25,CC1C2Cn3c(nc4ccccc43)C1N(C)O2 (stereo not given),0.301
26,CCCCn1c(O)c(C(CC)=NCc2ccco2)c(=O)[nH]c1=O,-0.626
27,CCOC(=O)c1c(N)n(CCN2CCOCC2)c2nc3ccccc3nc12,0.618
28,NCC(O)c1ccc(O)cc1 (stereo not given),1.98
29,CCOC(=O)c1c(N)n(Cc2ccccc2)c2nc3ccccc3nc12,-0.856
30,C[C@@]1([C@@H](NP(=O)(c2ccccc2)c2ccccc2)c2ccccc2)C[C@H]1CCO,-0.319
